Values joined by “and” are separate entries in the source; they are usually repeats but may differ in a detail not shown here. Identical values can stand only once. Results filed as inconclusive are left out. More than one record can exist for a structure, and the calls need not agree. Active and inactive are the calls of the source. Unless noted, calls follow the shape of the dose curve; as a rule, active = well fitted curve in the direction sought with a large enough effect in the repeat runs; inconclusive = weak or mixed curves; inactive = no such curve, though single readings can be large; an effect the other way counts as inactive or inconclusive.
Experiments:
[1] = qHTS assay to identify small molecule antagonists of the estrogen related receptor (ERR) signaling pathway from Tox21 library - cell viability counter screen (AID 1224834); also: nearly all actives have a fitted effect of over 30% in size; also: potency is read from the fitted curve at half-maximal effect
Outline: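 In this quantitative HTS format, ERR cells receive compounds in DMSO and are incubated for 17.5 h at 37 C. Live-cell protease activity is then detected with CellTiter-Fluor.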

[2] = target: Luciferin 4-monooxygenase (Photinus pyralis) (UniProt P08659); experiment: qHTS assay to identify small molecule inhibitors of firefly luciferase (AID 1224835); also: nearly all actives have a fitted effect of over 25% in size; also: potency is read from the fitted curve at half-maximal effect
Luciferin 4-monooxygenase (Photinus pyralis), sequence (P08659 whole entry, looked up): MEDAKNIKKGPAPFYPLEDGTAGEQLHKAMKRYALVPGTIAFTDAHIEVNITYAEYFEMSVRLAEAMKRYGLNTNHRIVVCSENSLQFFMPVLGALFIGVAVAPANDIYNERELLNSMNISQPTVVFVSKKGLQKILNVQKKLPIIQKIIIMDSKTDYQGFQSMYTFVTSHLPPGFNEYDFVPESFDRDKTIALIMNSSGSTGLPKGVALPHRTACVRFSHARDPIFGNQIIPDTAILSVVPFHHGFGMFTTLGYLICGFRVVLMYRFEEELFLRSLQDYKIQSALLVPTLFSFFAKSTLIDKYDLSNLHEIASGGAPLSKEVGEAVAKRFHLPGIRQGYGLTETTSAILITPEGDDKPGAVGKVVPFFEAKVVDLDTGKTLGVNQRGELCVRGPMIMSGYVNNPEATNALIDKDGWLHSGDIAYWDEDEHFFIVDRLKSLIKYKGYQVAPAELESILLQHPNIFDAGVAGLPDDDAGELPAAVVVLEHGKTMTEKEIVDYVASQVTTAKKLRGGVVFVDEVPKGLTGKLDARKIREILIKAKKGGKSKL
Outline: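 Quantitative HTS format; KM concentrations of both substrates. Purified P. pyralis FLuc activity quantified from luminescence images.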

[3] = qHTS assay to identify small molecule agonists of the constitutive androstane receptor (CAR) signaling pathway - cell viability counter screen (AID 1224836); also: nearly all actives have a fitted effect of over 45% in size
Outline: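 23 h treatment, 37 C, 5% CO2. Cell line: HepG2 stably expressing hCAR with a CYP2B6-2.2kb construct. Co-treatment: PK11195, 0.75 uM final. Read-out: CellTiter-Fluor fluorescence intensity.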

[4] = qHTS assay to identify small molecule antagonists of the constitutive androstane receptor (CAR) signaling pathway - cell viability counter screen (AID 1224837); also: nearly all actives have a fitted effect of over 45% in size
Outline: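 In quantitative HTS format, compounds at 15 concentrations were applied to HepG2 cells double-transfected with hCAR and CYP2B6-2.2kb under 50 nM CITCO stimulation; live-cell protease activity was read after 23 hr via CellTiter-Fluor.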

[5] = target: Nuclear receptor subfamily 1 group I member 3 (Homo sapiens) (UniProt Q14994); experiment: qHTS assay to identify small molecule antagonists of the constitutive androstane receptor (CAR) signaling pathway (AID 1224838); also: nearly all actives have a fitted effect of over 40% in size
Nuclear receptor subfamily 1 group I member 3 (Homo sapiens), sequence (Q14994 whole entry, looked up): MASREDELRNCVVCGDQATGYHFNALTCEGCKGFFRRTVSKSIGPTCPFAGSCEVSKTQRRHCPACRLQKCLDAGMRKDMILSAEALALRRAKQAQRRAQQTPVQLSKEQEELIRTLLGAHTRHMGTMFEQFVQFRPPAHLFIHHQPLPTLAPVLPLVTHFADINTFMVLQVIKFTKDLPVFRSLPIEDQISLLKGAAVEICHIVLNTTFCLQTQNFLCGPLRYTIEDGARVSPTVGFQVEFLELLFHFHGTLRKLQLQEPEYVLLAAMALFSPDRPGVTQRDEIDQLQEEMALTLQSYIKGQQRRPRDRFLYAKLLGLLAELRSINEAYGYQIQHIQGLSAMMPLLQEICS
Outline: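 CITCO-stimulated (50 nM final) HepG2 cells stably transfected with hCAR and CYP2B6-2.2kb luciferase were exposed to compounds at 15 concentrations for 24 h at 37 C/5% CO2. A luciferase reagent was added and luminescence recorded after 30 min.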

[6] = target: Nuclear receptor subfamily 1 group I member 3 (Homo sapiens) (UniProt Q14994); experiment: qHTS assay to identify small molecule agonists of the constitutive androstane receptor (CAR) signaling pathway (AID 1224839); also: nearly all actives have a fitted effect of over 15% in size; also: potency is read from the fitted curve at half-maximal effect;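 as to activation: HepG2 cells stably carrying human CAR and a CYP2B6 luciferase reporter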
Outline: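 Compounds tested at 15 concentrations on HepG2 cells stably harbouring hCAR and CYP2B6-2.2kb reporter constructs, co-treated with PK11195 (0.75 uM final), 24 h at 37 C; luminescent reporter signal quantified.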

[7] = qHTS assay to identify small molecule antagonists of the estrogen related receptor signaling pathway with the pleiotropic PPARgamma coactivator (PGC) from Tox21 10K library - cell viability counter screen (AID 1224840; active = well fitted cell-killing curve with a large enough effect in the repeat runs, not every such curve was filed as active; also: nearly all actives have a fitted effect of over 40% in size)
Outline: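 Viability counter screen, PGC/ERR cells: 17.5 h compound exposure at 37 C, CellTiter-Fluor fluorescence endpoint.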

[8] = target: Thyrotropin receptor (Homo sapiens) (UniProt P16473); experiment: qHTS assay to identify small molecule agonists of the thyroid stimulating hormone receptor (TSHR) signaling pathway (AID 1224843; calls by dose curve; also: nearly all actives have a fitted effect of over 45% in size)
Thyrotropin receptor (Homo sapiens), sequence (P16473 whole entry, looked up): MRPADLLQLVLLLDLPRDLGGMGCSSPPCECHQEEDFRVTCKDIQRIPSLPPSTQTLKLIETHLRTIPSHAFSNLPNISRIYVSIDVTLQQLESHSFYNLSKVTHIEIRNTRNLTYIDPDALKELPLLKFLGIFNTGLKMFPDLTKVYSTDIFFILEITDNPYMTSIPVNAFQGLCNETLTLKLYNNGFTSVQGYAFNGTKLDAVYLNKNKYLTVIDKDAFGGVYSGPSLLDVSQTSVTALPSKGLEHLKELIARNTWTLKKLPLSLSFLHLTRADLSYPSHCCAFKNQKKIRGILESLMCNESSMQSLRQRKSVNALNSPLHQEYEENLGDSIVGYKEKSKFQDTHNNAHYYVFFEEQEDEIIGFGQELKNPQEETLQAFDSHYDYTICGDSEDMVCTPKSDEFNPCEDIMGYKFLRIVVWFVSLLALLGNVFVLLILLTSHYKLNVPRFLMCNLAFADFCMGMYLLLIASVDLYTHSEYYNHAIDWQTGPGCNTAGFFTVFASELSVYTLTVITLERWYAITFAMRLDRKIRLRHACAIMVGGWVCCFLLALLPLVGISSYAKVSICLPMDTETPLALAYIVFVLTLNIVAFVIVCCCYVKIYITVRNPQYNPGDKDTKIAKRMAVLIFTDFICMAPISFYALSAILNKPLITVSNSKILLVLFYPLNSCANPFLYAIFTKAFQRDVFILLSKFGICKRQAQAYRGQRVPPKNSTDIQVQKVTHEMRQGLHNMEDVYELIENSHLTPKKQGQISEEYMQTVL
Outline: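 Compounds are titrated over 15 concentrations, in triplicate, onto TSHR-HEK293 cells seeded at 800/well. Plates sit 30 min at room temperature before cAMP-d2 and anti-cAMP cryptate are added; signal is read after a further hour.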

[9] = qHTS assay to identify small molecule agonists of the hypoxia (HIF-1) signaling pathway - cell viability counter screen (AID 1224844; calls by dose curve; also: nearly all actives have a fitted effect of over 50% in size)
Outline: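 Same wells as the HIF-1 reporter screen; ME-180 cells carrying HRE-bla, 17 hr treatment at 37C; CellTiter-Glo luminescence read after 30 min at room temperature.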

[10] = qHTS assay to identify small molecule agonists of the hypoxia (HIF-1) signaling pathway (AID 1224846; active = well fitted activation curve with a large enough effect in the signal ratio in the repeat runs, not every such curve was filed as active; the % refers to the signal ratio)
Outline: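 In ME-180 cells bearing an HRE-bla construct, 17 h treatment with DMSO-dissolved compounds at 37C was followed by CCF4-AM loading to quantify reporter induction.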

[11] = qHTS assay to identify small molecule agonists of H2AX - cell viability counter screen (AID 1224847; calls by dose curve; also: nearly all actives have a fitted effect of over 30% in size; also: potency is read from the fitted curve at half-maximal effect)
Outline: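 Compounds tested at 15 concentrations were incubated 3 hr at 37C with wild-type CHO-K1 cells; cellular ATP-based luminescence (CellTiter-Glo) indicated viability.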

[12] = qHTS RealTime-Glo MT Cell Viability Assay in HepG2 cells - 24 hour (AID 1224867); also: nearly all actives have a fitted effect of over 50% in size
Outline: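 HepG2 cells (600/well) were dispensed with RealTime-Glo reagents, incubated 5 h at 37 °C, then treated with compounds in DMSO for up to 40 h. Nonlytic NanoLuc luminescence reflecting viable cells was read at each stated time point.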

[13] = qHTS RealTime-Glo MT Cell Viability Assay in HEK293 cells - 32 hour (AID 1224868); also: nearly all actives have a fitted effect of over 50% in size; also: potency is read from the fitted curve at half-maximal effect
Outline: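 HEK293 cells seeded with NanoLuc/prosubstrate reagent, rested 5 h at 37 C, then dosed and kept at 37 C up to 40 h. Nonlytic real-time luminescence from viable cells read at 0, 8, 16, 24, 32 and 40 h.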

[14] = A CellTox Green Cytotoxicity Assay to monitor cytotoxicity in HEK293 cells - 0 hour (AID 1224869); also: nearly all actives have a fitted effect of over 50% in size
Outline: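 Homogeneous no-lysis format: HEK293 cell suspension mixed with CellTox Green reagent, seeded, incubated 5 h at 37 C/5% CO2, then dosed by pintool with compound in DMSO.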

[15] = qHTS RealTime-Glo MT Cell Viability Assay in HepG2 cells - 40 hour (AID 1224870); also: nearly all actives have a fitted effect of over 50% in size
Outline: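 HepG2 cells mixed with RealTime-Glo MT reagents (NanoLuc plus cell-permeant prosubstrate) were seeded at 600 cells/well, incubated 5 h at 37 C/5% CO2, then pinned with compounds in DMSO; nonlytic luminescence tracked viability during 40 h treatment.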

[16] = qHTS assay to identify small molecule agonists of H2AX (AID 1224845; active = well fitted activation curve with a large enough effect in the signal ratio in the repeat runs, not every such curve was filed as active; the % refers to the signal ratio)
Outline: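 Wild-type CHO-K1 cells plated overnight, then exposed 3 hr at 37C to compounds at 15 concentrations (0.76% DMSO). Lysed, then HTRF anti-pH2AX(S139)-cryptate/anti-H2AX-d2 detection after 24 hr at room temperature; emissions 665 and 620 nm.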

[17] = qHTS assay to identify small molecule antagonists of the estrogen related receptor signaling pathway with the pleiotropic PPARgamma coactivator (PGC) from Tox21 10K library (AID 1224841; call rule not given here)
Outline: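 In the PGC/ERR line, DMSO solutions of test chemicals are pin-delivered to 2,000 cells/well six hours after dispensing. Following eighteen hours' incubation, One-Glo reagent is added and luminescence recorded.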

[18] = qHTS assay to identify small molecule agonists of the estrogen related receptor signaling pathway with the pleiotropic PPARgamma coactivator (PGC) from Tox21 10K library (AID 1224842); also: nearly all actives have a fitted effect of over 15% in size
Outline: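 PGC/ERR reporter cells (NTP line) were seeded 2,000 per well, rested 6 h at 37 C/5% CO2, then pin-dosed with compounds in DMSO for 18 h at 37 C; luciferase read by One-Glo luminescence after 30 min at room temperature.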

[19] = qHTS assay to identify small molecule antagonists of the estrogen related receptor (ERR) signaling pathway from Tox21 library (AID 1224848); also: nearly all actives have a fitted effect of over 50% in size
Outline: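 First, 2,000 ERR cells per well were plated and held 6 h at 37 C/5% CO2. Next, compounds in DMSO were pinned in and left 18 h at 37 C. Finally, ONE-Glo was added and luminescence read after 30 min at room temperature.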

[20] = qHTS assay to identify small molecule agonists of the estrogen related receptor (ERR) signaling pathway from Tox21 library (AID 1224849; calls by dose curve; also: nearly all actives have a fitted effect of over 15% in size); settings: ERR reporter cell line, ONE-Glo luciferase, 18 h
Outline: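 Reporter cells (ERR, NTP source) treated with Tox21 10K compounds 18 h, 37 C. Readout: ONE-Glo luminescence, 30 min RT.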
% is scaled to controls: 0 for no effect and ±100 for the full control effect.

COc1ccccc1NC(=O)CC(C)=O
inactive: Potency [1] | Potency [2] | Potency [3] | Potency [4] | Potency [5] | Potency [6] | Potency [7] | Potency [8] | Potency [9] | outcome [10] | Potency [11] | outcome [12] | Potency [13] | Potency [14] | outcome [15]

COc1ccc(C(=O)c2ccccc2)c(O)c1
inactive: Potency [1] | Potency [3] | Potency [4] | Potency [5] | Potency [7] | Potency [9] | Potency [16] | outcome [10] | Potency [11] | outcome [12] | Potency [14]
active: Potency [2] 31.2 µM and 35.6 µM and 30.9 µM | Potency [6] 47.8 µM and 48.6 µM
inactive and 9.77 µM (active): Potency [13]

N[C@@H](Cc1c[nH]c2ccccc12)C(=O)O
inactive: Potency [1] | Potency [2] | Potency [3] | Potency [4] | Potency [7] | Potency [9] | Potency [16] | outcome [10] | Potency [11] | outcome [12] | Potency [13] | Potency [14] | outcome [15]

C#C[C@]1(O)CC[C@H]2[C@@H]3CCc4cc(O)ccc4[C@H]3CC[C@@]21C
active: Potency [1] 27.1 µM and 19.3 µM and 8.41 µM | Potency [11] 100 µM and 61.9 µM | Potency [13] 8.65 µM and 19.5 µM
inactive: Potency [2] | Potency [3] | Potency [4] | Potency [9] | Potency [16] | outcome [10] | outcome [12] | Potency [14] | outcome [15]

O=C(O)CCCCC1CCSS1 (stereo not given)
inactive: Potency [1] | Potency [2] | Potency [3] | Potency [4] | Potency [7] | Potency [17] | Potency [18] | Potency [8] | Potency [9] | Potency [16] | Potency [11] | Potency [19] | activity change, positive = activation ([20]; at 42.5 µM (top of the series)) 4.75% | activity change, positive = activation ([20]; at 92.4 µM (top of the series)) -0.498% and 6.05% | outcome [12] | Potency [13] | Potency [14] | outcome [15]

C#C[C@]1(O)CC[C@H]2[C@@H]3CCC4=CC(=O)CC[C@@H]4[C@H]3CC[C@@]21CC
inactive and 89.8 µM (active): Potency [11]
inactive and 54.5 µM (active): Potency [1]
43.6 µM (active) and inactive: Potency [13]
inactive: Potency [2] | Potency [3] | Potency [4] | Potency [7] | Potency [8] | Potency [9] | Potency [16] | outcome [10] | outcome [12] | Potency [14]

CCCCCCCCCCCCCC(=O)OC(C)C
inactive and 2.45 µM (active): Potency [13]
inactive: Potency [1] | Potency [2] | Potency [3] | Potency [4] | Potency [7] | Potency [8] | Potency [9] | outcome [10] | Potency [11] | outcome [12] | Potency [14]

CC(=O)c1ccc(S(=O)(=O)NC(=O)NC2CCCCC2)cc1
inactive: Potency [1] | Potency [2] | Potency [3] | Potency [4] | Potency [7] | Potency [8] | Potency [9] | Potency [16] | Potency [11] | outcome [12] | Potency [13] | Potency [14] | outcome [15]
